Consider seven compounds from PubChem BioAssay (NCI).

Holding throughout (assay): NCI-60 one-dose screen, 48 h (100 = growth as untreated, 0 = no growth, -100 = all killed)
Common to all, as to conditions: 10 µM unless noted

The subject of test [1] is HCT-15 colon.
In test [2] the test system is HT29 colon.
Test [3] concerns SNB-75 CNS.
For test [4], the system named is SNB-19 CNS.
In test [5] the test system is U251 CNS.
In test [6] the test system is PC-3 prostate.
Test [7] relates to SK-MEL-5 melanoma.
Test [8] concerns UACC-62 melanoma.
Test [9] relates to LOX IMVI melanoma.
For test [10], the system named is SK-MEL-28 melanoma.
Test [11] deals with SK-MEL-2 melanoma.
Test [12] has as its system EKVX NSCLC.
The test system of test [13] is SN12C renal.
Test [14] has as its system UO-31 renal.
The test system of test [15] is TK-10 renal.
Test [16] deals with ACHN renal.
The test system of test [17] is CAKI-1 renal.
The test system of test [18] is A498 renal.
For test [19], the system named is CCRF-CEM leukemia.
The subject of test [20] is MOLT-4 leukemia.

The panel holds about 83,000 compounds, 20% with a hit somewhere; the sample as a whole holds those more often.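 Note: values are percent growth. 100 is the growth of untreated cells, values between 100 and 0 indicate rising inhibition; between -100 and 0 indicates cell death.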 A number with no mark means an inactive call. Active and inactive are the calls of the source. The calls were made as follows: active = growth percent below 10; inactive = the rest.

In the case of `COc1ccc(OC)c(/C=C/C(=O)N/N=C/c2ccccc2)c1`, the growth in test [1] was 42%; in [2] it was 20.7%; in test [3], 41.1%; in test [4], 47.9%; in [5] it was 43.5%; in [6] it was 63.5%. Moreover, the growth was 30.8% in test [7]; 61% in [8]; 42.1% in test [9]; 65.5% in test [10]; -1.33% (active) in test [11]; 64% in test [12]. The growth was 52.1% in test [13]; 56.6% in [14]; 56.7% in test [15]; 62.8% in test [16]; 47.5% in [17]; 38.7% in test [18]. Besides, the results for the growth in test [19] and in test [20] were 55.2% and 36.5%, respectively.
Take `O=C(O)c1cn(C2CC2)c2cc(N3CCN(C(=O)Nc4nc(-c5ccccc5)cs4)CC3)c(F)cc2c1=O`: the growth in test [1] is 29.9%; in [2] it was 4.04% (active); in test [3], 9.5% (active); in test [4] it was 21.6%; in test [5], 9.17% (active); in test [6], 11.3%. The growth in [7] was 3.08% (active); in test [8] it was 15.2%; in [9], -81.8% (active); in test [10], 52.9%; in test [11], -10.8% (active); in test [12], 37.5%. The growth in test [13] was 4.91% (active); in [14], 5.5% (active); in [15] it was 26.3%; in test [16], 25.2%; in test [17], 63.6%; in test [18], -0.916% (active). Further, the growth in test [19] was 23%; in [20], 22.9%.
Take `O=C(O)CCC(=O)Nc1nnc(-c2ccccc2)s1`: the growth in test [1] is 93.7%; in test [2], 106%; in test [3], 87.8%; in [4], 105%; in test [5], 105%; in test [6], 94.8%. In addition, the growth in [7] was 103%; in [8], 97.8%; in test [9], 99.5%; in test [10], 107%; in test [11], 106%; in test [12], 95.3%. Besides, the growth is 104% in [13]; 106% in [14]; 111% in test [15]; 109% in test [16]; 97.8% in test [17]; 98.9% in test [18]. The growth in test [19] is 106%; in test [20], 111%.
Consider `CCN1C(=O)N(CC)C2Nn3c(s/c(=C\c4ccc([N+](=O)[O-])cc4)c3=O)=NC21` (stereo not given), for which the growth in test [1] was 61.6%; in [2] it was 109%; in test [3] it was 82%; in test [4], 89.3%; in test [5] it was 80.3%; in test [6], 16%. In addition, the growth in test [7] was 93.4%; in test [8], 75.6%; in test [9] it was 94.2%; in test [10] it was 78.4%; in test [11], 110%; in [12], 73.3%. Further, the growth in test [13] was 79.7%; in test [14], 55.1%; in [15], 69.9%; in [16], 74.9%; in [17], 79.8%; in test [18], 53.2%. Moreover, the growth in [19] is 40.6%; in [20], 61.7%.
For `CSc1ccc2c(c1)c(CCN)c(C)n2Cc1ccc(Cl)c(Cl)c1`, the growth is -91.3% (active) in [1]; -82.9% (active) in test [2]; -84.3% (active) in test [3]; -75% (active) in [4]; -87.3% (active) in test [5]; -90% (active) in [6]. Besides, the growth in test [7] was -95.1% (active); in test [8], -89.6% (active); in test [9] it was -89.7% (active); in test [10] it was -65.6% (active); in test [11] it was -66.1% (active); in [12] it was -86.7% (active). Further, the growth was -80.2% (active) in test [13]; -91% (active) in test [14]; -80.4% (active) in test [15]; -85.5% (active) in [16]; -92.5% (active) in test [17]; -91.8% (active) in test [18]. In addition, the growth is -56.2% (active) in [19] and -64.6% (active) in [20].
For the compound `CCN1C(=O)N(CC)C2Nn3c(s/c(=C4\C(=O)Nc5ccccc54)c3=O)=NC21` (stereo not given), the growth in [1] is 35.9%; in test [2] it was 81.2%; in test [3] it was 19.3%; in test [4] it was 55.8%; in test [5], 42.8%; in test [6] it was 30.3%. Also, the growth in test [7] was 41.6%; in test [8], 46.6%; in [9] it was 56.9%; in [10], 60%; in [11], 61.2%; in [12], 83.2%. In addition, the growth was 49.8% in test [13]; 54.8% in test [14]; 13.7% in test [15]; 53.7% in test [16]; 37.9% in test [17]; -2.29% (active) in test [18]. For the same compound, the results for the growth in test [19] and in [20] were 35.9% and 59%, respectively.
As to `CCCCOc1nc2c(C)cccc2cc1-c1cc(-c2ccc(Cl)cc2)nc(-c2ccc(Cl)cc2)c1`, the growth in [1] is 103%; in test [2], 103%; in test [3], 106%; in test [4] it was 92.3%; in test [5], 100%; in test [6], 94.8%. Besides, the growth in test [7] was 103%; in [8], 97.8%; in [9] it was 98.3%; in test [10], 101%; in test [11], 102%; in [12] it was 101%. The growth in [13] was 96%; in [14], 95.6%; in test [15], 108%; in test [16] it was 101%; in test [17], 93.9%; in test [18], 90.4%. Also, the growth in test [19] and in test [20] was 103% throughout.
